Screening data: PubChem, National Center for Advancing Translational Sciences (NCATS)
In the library only some 7.5% were active in any assay of this set; here they are far more common.
VP16 counter – Gal4-VP16 reporter inhibition counter-screen; Drosophila S2 Gal4-VP16 UAS-luciferase, luminescence, 20 h; Potency, µM (series often up to 53.6 µM), most hits filed as inhibitors; 3.5% of 310,000 active; AID 2546;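 further: Gal4-VP16 expression switched on by copper sulfate through the metallothionein promoter; nearly all actives have a fitted effect of over 50% in size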
RORgamma inh – inhibitors of mouse ROR gamma transcriptional activity; P51450; Drosophila S2 Gal4-RORgamma UAS-luciferase reporter, 20 h; Potency, µM (doses to about 53.6 µM), most hits filed as inhibitors; 5.4% of 310,000 active; AID 2551; further: nearly all actives have a fitted effect of over 60% in size
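Using a luciferase readout, inhibitors were identified by reduced reporter activity in Drosophila cells coexpressing a copper-inducible Gal4–ROR gamma fusion and UAS-driven Photinus luciferase, incubated 20 hr after 700 uM copper sulfate.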
TSHR antagonist – blocks TSH signaling through the human TSH receptor; TSHR-expressing cells, TSH-stimulated cAMP HTRF, 2 h; active compounds read low; activity change, negative = inhibition, % at 11.5 µM; 0.2% of 330,000 active;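 active means activity change below a set negative limit, meaning inhibition stronger than a set level, cut at about -70% in these data; inconclusive means activity change between two set negative limits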
Target sequence (P16473 whole entry, looked up): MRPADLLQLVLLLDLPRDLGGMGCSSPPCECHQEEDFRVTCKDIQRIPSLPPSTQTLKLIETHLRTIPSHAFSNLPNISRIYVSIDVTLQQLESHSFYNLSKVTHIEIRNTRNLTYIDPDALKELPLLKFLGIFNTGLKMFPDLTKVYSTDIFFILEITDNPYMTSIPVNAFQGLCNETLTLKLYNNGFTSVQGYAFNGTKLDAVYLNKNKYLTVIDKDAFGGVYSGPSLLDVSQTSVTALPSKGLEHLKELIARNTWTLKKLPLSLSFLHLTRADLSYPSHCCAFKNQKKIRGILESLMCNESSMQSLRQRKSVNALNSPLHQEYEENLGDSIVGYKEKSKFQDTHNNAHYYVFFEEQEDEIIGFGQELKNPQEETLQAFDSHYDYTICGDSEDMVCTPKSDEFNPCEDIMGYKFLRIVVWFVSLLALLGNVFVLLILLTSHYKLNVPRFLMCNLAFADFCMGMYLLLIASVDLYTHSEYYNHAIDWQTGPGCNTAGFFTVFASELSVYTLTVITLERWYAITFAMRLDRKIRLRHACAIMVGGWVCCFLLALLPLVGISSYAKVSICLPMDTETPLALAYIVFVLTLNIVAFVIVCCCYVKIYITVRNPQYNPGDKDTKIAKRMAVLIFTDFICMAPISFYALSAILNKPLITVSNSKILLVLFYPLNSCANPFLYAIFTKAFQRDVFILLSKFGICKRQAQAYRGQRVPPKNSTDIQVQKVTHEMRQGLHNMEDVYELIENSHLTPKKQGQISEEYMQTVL
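Read-out is FRET at 665 nm (cryptate excitation 337 nm) from a cryptate-tagged anti-cAMP antibody, competed by cell cAMP against cAMP-d2. Compounds are tested on freshly harvested TSHR cells challenged with 4nM TSH (EC80) for 2 hours at 37 deg C.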
ELG1 repair inh – blocks ELG1-dependent DNA repair in HEK293T cells; 2.3% of 330,000 active; Potency, µM (doses to about 46.1 µM), actives largely listed as inhibitors; HEK293T ELG1-luciferase reporter, luminescence, 16 h; DNA damage induced by 5-fluorouridine; further: nearly all actives have a fitted effect of over 55% in size
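Quantitative HTS, concentration-response format. 2,000 cells/well co-treated with 5-fluorouridine and compound, 16 hr in 5% CO2 at 37 °C; ONE-Glo luminescence read after 30 min.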
B2AR arrestin – beta2AR (human) beta-arrestin recruitment activity. P07550. beta-arrestin recruitment to beta2AR, cell-based reporter. Potency, µM (titrated, usually from 46.1 µM), most hits filed as activators. 0.02% of 330,000 active. AID 492947; further: nearly all actives have a fitted effect of over 65% in size
Hits are given with their value; 0 = inactive; ? = inconclusive; - = not tested or not shown; [ ] = remark or other dose. Unless noted, the call rests on the fitted dose curve; in most records, active means well fitted curve in the direction sought with a large enough effect; inconclusive means small, poorly fitted or top-dose-only effect, or another doubt; inactive means no such curve, though single readings can be large; an effect the other way counts as inactive or inconclusive.

SMILES | VP16 counter | RORgamma inh | TSHR antagonist | ELG1 repair inh | B2AR arrestin
COc1cc(NC(=S)NC(=O)c2cccs2)ccc1NC(=O)C(C)C | ? | 13µM | 0 | 0 | 0
CCN1CCN(CCNC(=O)c2ccc(/C=C3/Sc4ccccc4N(Cc4ccccc4C)C3=O)cc2)CC1 | 17.8µM | ? | 0 | ? | 0
O=C(CCC(=O)NNC(=O)Cc1ccccc1)NCc1ccccc1 | 0 | 0 | 0 | 0 | 0
C=CCC[C@@H](Cc1ccc(F)cc1)C(=O)OC[C@@H](Cc1c[nH]c2ccccc12)NC(=O)[C@H](CC=C)CC(=O)N(CCO)Cc1ccccc1 | - | - | 0 | 18µM | 0
CCOC(=O)CSCC(NC(=O)OC(C)(C)C)C(=O)OCC (centres undefined) | ? | 7.08µM | 0 | 0 | 0
CN1CCN(c2ncc3nc(-c4ccccc4)c(=O)n(CCc4ccccc4)c3n2)CC1 | 0 | 0 | - | - | -
Cc1ccc(C(=O)O/N=C(\N)Cc2cccs2)c(Cl)c1 | ? | 0 | 0 | ? | 0
Cc1ccccc1NC(=S)N1CCN(Cc2ccc3c(c2)OCO3)CC1 | ? | ? | 0 | 0 | 0
CC(Oc1ccc(Cl)cc1Cl)c1nc(-c2ccc(NC(=O)c3ccncc3)cc2)no1 (centres undefined) | 12.6µM | ? | ? | 18.4µM | 0
Cc1ccc(/C=C/C2=C[C@]3(C)C[C@]2(C)[C@H](c2ccc(C)cc2)CC3=O)cc1 | 0 | 0 | - | - | -
Cc1cc(C)cc(NC(=S)NC2CC3CCCC(C2)N3C2CCCC2)c1 (centres undefined) | 0 | 35.5µM | 0 | 0 | 0
COC(=O)NC(/C(C(=O)OC)=C(\C)NCc1ccccc1)c1cccs1 (centres undefined) | 0[10 µM] | 0[10 µM] | - | - | -
CC(NC(=O)CSC1=NCCS1)c1ccccc1 (centres undefined) | 0 | 5µM | 0 | 0 | 0
C=CC[C@H](CC(=O)N(CCO)Cc1ccccc1)C(=O)N[C@H](COC(=O)[C@@H](CC=C)Cc1ccc(F)cc1)C(C)(C)C | - | - | 0 | ? | 0
O=C(NC(=S)N1CCN(c2ccc([N+](=O)[O-])cc2)CC1)c1ccccc1 | 0.56µM | 0.28µM | 0 | 0 | 0
CC1(C)C(C=C(Cl)Cl)C1C(=O)N1CCN(Cc2ccccc2)CC1 (centres undefined) | 0 | ? | 0 | ? | 0
COc1cc(/C=N/Nc2nc(Nc3ccccc3)nc(-n3nc(C)cc3C)n2)cc(OC)c1OC | 6.31µM | 5.01µM | 0 | 1.84µM | 0
COc1ccc(-c2nc(-c3ccccc3)oc2Nc2ccccc2C)cc1 | 0 | 0 | - | - | -
COc1ccc(NC2=NC(=S)N(c3ccccc3C)C23CCCCC3)cc1 | ? | 7.1µM | 0 | 0 | 0
CCn1c(C)nc2cc(C(=O)N/N=C(\C)c3ccc(OC)cc3O)ccc21 | 2.82µM | 1µM | 0 | 7.3µM | 0
O=C(Nc1ccc(-c2cscn2)cc1)C1CCCN(Cc2ccccc2)C1 (centres undefined) | 0 | 1.8µM | 0 | 0 | 0
COc1cccc2c1-c1c(O)cccc1C2=O | 0 | 0[1.91 µM] | 0 | 0 | 0
CCOC(=O)CNS(=O)(=O)c1ccc(F)cc1Br | 0 | 0 | - | - | -
COCCNC(=O)C(=O)Nc1ccc(Cl)cc1C | 0 | 0 | 0 | ? | 0
NCC1O[C@@H](O[C@H]2C(O)C(O[C@@H]3C(O[C@H]4OC(CO)C(O)C(O)C4N)C(N)CC(N)[C@H]3O)O[C@@H]2CO)C(N)C(O)C1O (some centres undefined) | 0 | 0 | - | - | -
SMILES | VP16 counter | RORgamma inh | TSHR antagonist | ELG1 repair inh | B2AR arrestin
COc1ccc(-c2cc(C(F)(F)F)nc(S(C)(=O)=O)n2)cc1 | 8.91µM | 12.6µM | 0 | 0 | 0
CCOC(=O)c1c(C)[nH]c2cc(Br)c(O)cc12 | 0 | ? | 0 | ? | 0
CCc1cc(-c2n[nH]c(C)c2-c2nc(C)cs2)c(O)cc1OC | ? | 13µM | 0 | 0 | 0
COC(=O)CC1=COC(O)C2C(CO)=CC[C@@H]12 (some centres undefined) | 0[10 µM] | 0[10 µM] | - | - | -
CN1CCN(C(=S)NC(=O)c2cccc(S(=O)(=O)N(C)C)c2)CC1 | ? | 14.1µM | 0 | 0 | 0
Cc1c2c(nc3ccccc13)CCC(C)C2 (centres undefined) | 0 | 11µM | 0 | 0 | 0
COc1cc(-n2nnnc2SC)c(OC)cc1Cl | 0 | 0 | 0 | 0 | 0
S=C(c1cn(CCOc2ccccc2)c2ccccc12)N1CCCC1 | 0[0.365 µM] | 7.08µM | 0 | 0 | 0
CC(C)Cn1c(=O)c(-[n+]2ccccc2)c([O-])c2ccccc21 | 0 | 0 | 0 | 0 | 0
CCCOC(=O)Nc1nc2ccccc2o1 | ? | 14.1µM | 0 | ? | 0
Cc1ccsc1/C=N\NC(=O)c1cc(C(C)(C)C)[nH]n1 | 20µM | 10µM | 0 | ? | 0
Cc1ccc(C)c(NC(=S)N2CCC(c3nc4ccccc4s3)CC2)c1 | 6.3µM | 2.8µM | 0 | 0 | 0
Cc1cc(C)cc(C(=O)NC(CC(N)=O)c2ccc(NCCN3CCOCC3)c([N+](=O)[O-])c2)c1 (centres undefined) | 0 | 0 | 0 | 0 | 0
O=C(NC(=S)Nc1ccccn1)c1ccco1 | ? | 12.6µM | 0 | ? | 0
COc1cc(NC(=O)c2cc([N+](=O)[O-])ccc2NC(=O)CNC2CCCCC2C)cc(OC)c1 (centres undefined) | 0 | 0 | 0 | ? | 0
O=c1c2sc(-c3ccccc3)cc2nc2n1CCC2 | ? | 2.51µM | 0 | ? | 0
CN1CCN(NC(=O)CN2C(=O)/C(=C/c3ccccc3F)SC2=S)CC1 | 0 | 0.224µM | 0 | 0 | 0
CCn1c(C)nc2cc(C(=O)NNC(=S)NC(=O)c3ccccc3)ccc21 | 0 | ? | 0 | 0 | 0
CC(C)CC(=O)NC(=S)Nc1ccc(S(=O)(=O)N2CCCC2)cc1 | 0 | 16µM | 0 | 0 | 0
Cc1cc(C)nc(-n2nc(C)c3c(C)c(C)c(C)nc32)n1 | 0 | 10µM | 0 | 0 | 0
O=C(Nc1nonc1-c1ccc(Cl)cc1)c1ccccc1 | ? | 11.2µM | 0 | ? | 0
CCOC(=O)C(=CN=C(N)Nc1nc2ccccc2o1)C(=O)OCC | ? | 7.08µM | 0 | ? | 0
Cc1ccc2c(C)c(C(=O)N(Cc3ccc(N(C)C)cc3)C3CCS(=O)(=O)C3)oc2c1 (centres undefined) | 0 | 0 | 0 | 16µM | 0
Cn1c(=O)c2c(ncn2C[C@@H](O)CO)n(C)c1=O | 0 | 0[2.98 µM] | - | - | -
Cc1cc2nc(-c3ccccn3)c(-c3ccccn3)nc2cc1C | 0 | ? | 0 | ? | 0
SMILES | VP16 counter | RORgamma inh | TSHR antagonist | ELG1 repair inh | B2AR arrestin
O=P(O)(O)OC[C@H]1O[C@](O)(COP(=O)(O)O)[C@@H](O)[C@@H]1O | 0 | 0 | - | - | -
O=C(N/N=C1\CCc2ccccc21)c1ccccc1O | ? | ? | 0 | ? | 0
Cc1csc(=N)n1-c1ccc(Cl)cc1 | 11µM | ? | 0 | ? | 0
Cn1cc(Br)c(C(=O)N/N=C/c2cc3ccccc3nc2Cl)n1 | 0 | 0 | 0 | 0 | 0
CCOC(=O)c1ccc(NC(=O)c2nc(S(=O)(=O)Cc3ccccc3)ncc2Cl)cc1 | 4.5µM | 7.9µM | ? | ? | 0
Cc1ccc(NC(=S)Nc2cccc3ccccc23)cc1 | 5.62µM | 2µM | 0 | ? | 0
O=C(NC1CCOCC1)C1CCC(=O)N(CCc2ccc(Cl)cc2)C1 (centres undefined) | 0 | 0 | 0 | 0 | 0
COc1ccc(C2C=C3CNS(=O)(=O)C3CC2OC(=O)c2ccc(Cl)cc2)cc1 (centres undefined) | ? | 0 | - | - | -
O=C(CNC(=O)c1ccc(Cl)cc1Cl)OCC(=O)N1CCCC1=O | - | - | 0 | 0 | 0
C[C@@H]1C=CCC(=O)OC[C@H](C)C(=O)OC[C@H]2O[C@H]1C=C[C@@H]2O | 0[10 µM] | 0[10 µM] | - | - | -
